Results published in PubChem BioAssay (NCATS).
The source made the active and inactive calls. Entries that show only a call come without a potency. Calls come from the whole dose curve; as a rule, active = well fitted inhibition curve with a large enough effect; inconclusive = small, poorly fitted or top-dose-only effect; inactive = flat fitted curve, though single readings scatter.

Target: Luciferin 4-monooxygenase (Photinus pyralis) (UniProt P08659)
Assay: Primary firefly luciferase (FLuc) qHTS assay for identification of artifact compounds. (AID 1845220); note: nearly all actives have a fitted effect of over 60% in size
Settings: purified firefly luciferase, luminescence, 5 min; series mostly up to 54.1 µM
Summary of the method: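 Titrated compounds were incubated 15 min at RT, protected from light, with luciferin and ATP at 10 uM; reaction started with 10 nM FLuc, luminescence imaged at 5 min, and concentration-response fitted by Hill equation.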
Potency is the fitted concentration of half-maximal effect.

SMILES	Potency	outcome
COc1ccc(-c2ccc3c(N4CCOCC4C)nc(N4CCOCC4C)nc3n2)cc1CO (centres undefined)	inactive	–
O=C(NCCN1CCOCC1)c1cc2c(Oc3ccc(NC(=O)C4(C(=O)Nc5ccc(F)cc5)CC4)cc3)ccnc2[nH]1	inactive	–
C=C[C@@]1(C)C=C2C(=O)C(O)=C3[C@](C)(C(=O)O)CC[C@@H]4C[C@]34[C@]2(O)C(=O)C1	inactive	–
CCc1cccc(CC)c1-n1c(C=C(C)C)c(C(=O)N2CCNCC2)cc(-c2nc(-c3ccc(C(F)(F)F)cc3)cs2)c1=O	inactive	–
CCc1cc2c(cc1CC)CC(NCC(O)c1ccc(O)c3[nH]c(=O)ccc13)C2 (centres undefined)	inactive	–
COCC(=O)NC/C=C/c1ccc2ncnc(Nc3ccc(Oc4ccc(C)nc4)c(C)c3)c2c1	inactive	–
O=C(c1c(F)ccc(NS(=O)(=O)N2CC[C@@H](F)C2)c1F)c1c[nH]c2ncc(-c3cnc(C4CC4)nc3)cc12	inactive	–
CN1CCN(c2ccc(-c3cccc(CN4CCOCC4)c3)cc2NC(=O)c2c[nH]c(=O)cc2C(F)(F)F)CC1	inactive	–
CCNC(=O)C#Cc1ccc2c(C(=Nc3ccc(CN(C)C)cc3)c3ccccc3)c(O)[nH]c2c1	inactive	–
CC(CCC1(O)OC2CC3C4CC=C5C[C@@H](O[C@@H]6O[C@H](CO)[C@@H](O[C@@H]7O[C@@H](C)[C@H](O)[C@@H](O)[C@H]7O)[C@H](O)[C@H]6O[C@@H]6O[C@@H](C)[C@H](O)[C@@H](O)[C@H]6O)CC[C@]5(C)C4CC[C@]3(C)[C@@]2(O)[C@@H]1C)CO[C@@H]1O[C@H](CO)[C@@H](O)[C@H](O)[C@H]1O (some centres undefined)	–	inactive [at 11.6 µM]
CCCOc1ccc(CCc2nc3cc(-c4c(C)noc4C)ccc3n2CCN2CCOCC2)cc1	inactive	–
CC(C)(O)C1Cc2c(ccc(C(=O)CCc3ccccc3)c2O)O1 (centres undefined)	294 nM (active)	–
O=C(N[C@H]1CCN(C(=O)c2cc(C(F)(F)F)cc(C(F)(F)F)c2)[C@H](Cc2ccc(Cl)cc2)C1)c1ccnc2ccccc12	inactive	–
COc1cccc(CN(C(=O)CC(C)(C)C)[C@H]2C[C@H](C(=O)N3CCNCC3)N(Cc3ccc4c(c3)OCO4)C2)c1	inactive	–
CC(C)Oc1ccc(-c2cnc3c(-c4ccnc5ccccc45)cnn3c2)cc1	inactive	–
Fc1ccc(N2CCN(CCC3OCCc4ccccc43)CC2)cc1 (centres undefined)	inactive	–
O=C(NCC1(N2CCN(c3ccccc3)CC2)CCOCC1)c1cccnc1Sc1ccccc1	inactive	–
CC(C)OC(=O)N1CCC(Oc2ncnc3c2cnn3-c2ccc(S(C)(=O)=O)cc2F)CC1	inactive	–
O=C(N[C@@H]1CCCc2c1cnn2-c1ccc(F)cc1F)c1ccccn1	inactive	–
CN(C)CCn1cc(-c2ccc(F)cc2)c(-n2cccc2)n1	inactive	–

SMILES	Potency	outcome
CC1(C)CC[C@]2(C(=O)O[C@@H]3O[C@H](CO)[C@@H](O)[C@H](O)[C@H]3O)CC[C@]3(C)C(=CCC4[C@@]5(C)CC[C@H](O[C@@H]6O[C@H](C(=O)O)[C@H](O)[C@H](O)[C@H]6O)C(C)(C)C5CC[C@]43C)[C@@H]2C1 (some centres undefined)	inactive	–
C=C1C(=O)O[C@H]2C1CCC(C)=C1C(=O)C=C(C)[C@@]12O (some centres undefined)	inactive	–
O=C(Nc1ccc(Cl)cc1)C1CCCN(C(=O)c2cccc(-c3ccco3)c2)C1 (centres undefined)	inactive	–
CC1=CC2/C=C(\C)CCC(O)C/C=C/C(=O)OC23C(=O)NC(CC(C)C)C3C1C (centres undefined)	inactive	–
Cc1[nH]c2ccccc2c1CCNC(=O)c1cccs1	inactive	–
C/C=C(\C)C(=O)OC1C[C@@]2(COC(C)=O)O[C@H]2/C=C\[C@@]2(C)O[C@@H]2[C@H]2OC(=O)C(COC(C)=O)=C12 (some centres undefined)	inactive	–
CCC(C)c1ccc(NC(=O)Cn2cnc3c2c(=O)n(C)c(=O)n3C)cc1 (centres undefined)	inactive	–
C=C1C(=O)O[C@@H]2/C=C(/C)[C@@H](OC(C)=O)C/C=C(\C)C[C@@H](OC(=O)/C(=C/CO)CO)[C@@H]12	inactive	–
CCN(Cc1ccccc1)C(=O)Cn1c(=O)n(C)c2cnc(-c3ccccc3)nc21	inactive	–
Cc1cc2sc(NC(=O)Cc3ccccc3)nc2cc1Cl	inactive	–
O=C(C1CCCCC1)N(CCN1CCN(c2ccccc2O)CC1)c1ccccn1	inactive	–
COc1cc(C#N)ccc1S(=O)(=O)Nc1ccc2c(c1)cc(C)c(=O)n2C	inactive	–
COc1cc(N2CCC(O)CC2)ccc1Nc1nc(Nc2ccccc2S(=O)(=O)C(C)C)c2[nH]cnc2n1	inactive	–
Cc1nc(NC(=O)N2CCC[C@H]2C(N)=O)sc1-c1ccnc(C(C)(C)C(F)(F)F)c1	inactive	–
COc1ccc(Oc2c(Cl)cnn(-c3cc(C)cc(C)c3)c2=O)cc1	inactive	–
O=C(c1ccc(OC(F)F)c(C#Cc2ccccn2)c1)N1Cc2cccnc2C1	inactive	–
COC(=O)C1=COC(O[C@@H]2O[C@H](CO[C@@H]3O[C@H](COC(=O)/C=C\c4ccc(O)cc4)[C@@H](O)[C@H](O)[C@H]3O)[C@@H](O)[C@H](O)[C@H]2O)C2C(CO)=CCC12 (some centres undefined)	inactive	–
C[C@@H]1O[C@@H](O[C@H]2[C@H](OC(=O)[C@]34CCC(C)(C)C[C@H]3C3=CCC5[C@@]6(C)C[C@H](O)[C@H](O[C@@H]7O[C@H](C(=O)O)[C@@H](O)[C@H](O)[C@H]7O)[C@@](C)(CO)C6[C@H](O)C[C@@]5(C)[C@]3(C)C[C@H]4O)O[C@@H](CO)[C@@H]2O)[C@H](O)[C@H](O)[C@H]1O[C@@H]1OC[C@@H](O)[C@H](O[C@H]2OC[C@](O)(CO)[C@H]2O)[C@H]1O (some centres undefined)	–	inactive [at 11.6 µM]
CCC[C@H](N[C@H]1CCc2cc(F)cc(F)c2C1)C(=O)Nc1cn(C(C)(C)CNCC(C)(C)C)cn1	inactive	–
